Inconclusive results are not listed. Activity calls are given as the source filed them. Calls follow the shape of the dose curve; as a rule, active = well fitted inhibition curve with a large enough effect; inconclusive = small, poorly fitted or top-dose-only effect; inactive = flat fitted curve, though single readings scatter.
Potency is read from the fitted curve at half-maximal effect.

A short description of this assay: Primary qHTS for inhibitors of nuclear receptor binding SET domain protein 2 (NSD2) in an isogenic RCH-ACV NSD2 p.E1099K mutant (9B) (AID 1645876). Also: nearly all actives have a fitted effect of over 70% in size. As to conditions: RCH-ACV (leukaemia line) NSD2 E1099K (9B) viability, CellTiter-Glo, 72 h; series mostly up to 44.9 µM. A general note: In qHTS, concentration-response curves come from the screen itself.
With `C=C1C(=O)O[C@@H]2/C=C(\C)CC/C=C(/C=O)[C@H](OC)[C@@H](OC(=O)C(C)C)[C@@H]12`, the Potency is 8.01 µM (active).

Regarding `O=C(/C=C/c1ccccc1O)O[C@@H]1O[C@H](CO)[C@@H](O)[C@H](O)[C@H]1O`, the Potency entry was “inactive”.

As to `Cc1cc2c(c(=O)o1)C=C1CC[C@H]([C@H](C)Cn3cnc(=N)c4[nH]cnc43)C[C@@H]1O2`, the Potency result was “inactive”.

Turning to `C=C1C(=O)O[C@@H]2C3C(=C(C)[C@@H](O)[C@@H](OC(=O)/C(=C/C)COC(C)=O)[C@@H]12)C(=O)[C@H]1O[C@@]31C` (some centres undefined), the Potency is 2.82 µM (active).

Turning to `C=C1C(=O)OC2C1CCC1(C)C(O)CC=C(C)C21` (centres undefined), the Potency was 18.3 µM (active).

`CC(=O)O[C@H]1CC(C)(C)CC2[C@]13CO[C@@]21CCC2[C@@]4(C)CC[C@H](O[C@@H]5OC[C@H](O[C@@H]6O[C@H](CO)[C@@H](O)[C@H](O)[C@H]6O[C@@H]6OC[C@@H](O[C@@H]7O[C@H](CO)[C@@H](O)[C@H](O)[C@H]7O)[C@H](O)[C@H]6O)[C@H](O)[C@H]5O[C@@H]5O[C@H](CO)[C@@H](O)[C@H](O)[C@H]5O)[C@@](C)(CO)C4CC[C@@]2(C)[C@]1(C)C[C@H]3O` (some centres undefined): the Potency was 1.09 µM (active).

`C=C1CC[C@H]2C(=C)CC[C@H]3C(=C)C(=O)O[C@@H]3[C@@H]12`: the Potency was 16.3 µM (active).

As for `C=C1CC[C@@H]2[C@](C)(CO)[C@H](O)CC[C@@]2(C)[C@@H]1C/C=C1/C(=O)OCC1O` (some centres undefined), the Potency is 14.5 µM (active).

Regarding `Cc1[nH]c2ccc(F)cc2c1-c1nc2c3cccnc3c3ncccc3c2[nH]1`, the Potency is 1.21 µM (active).

Source of the values: PubChem BioAssay (NCATS).
